According to PubChem BioAssay AID1159580 (chemical genetic matrix, 2015):
Among all 5,500 compounds or so, about 2,000 (36%) were called active. Roughly 18% stayed inconclusive and do not appear here. No stated cut-off is given here; in the data, active means normalized growth mostly below about 0.91 (no sharp cut-off); inconclusive means no clear call, values can overlap the other calls; inactive means mostly above about 0.92. This is one part of the list.

Test: chemical genetic growth profiling, strain panel (AID 1159580);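 further: tested at 20 µM; growth read once vehicle control cultures reached saturation at 30 °C; 1 = growth at the plate median or of vehicle wells; lower values mean less growth of the strain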
Details: growth OD

Measured: normalized growth

CCCCCCCCCCCCCCCC[N+](C)(C)C
active: S. cerevisiae deletion strains, locus YJR075W, strain HOC1, active compounds read low 0.0608 | S. cerevisiae deletion strains, locus YKL009W, strain mrt4, active compounds read low 0.126 | S. cerevisiae deletion strains, locus YKL068W, active compounds read low 0.057 | S. cerevisiae deletion strains, locus YKL085W, strain MDH1 (second series), active compounds read low 0.0537 | S. cerevisiae deletion strains, locus YKL085W, strain MDH1, active compounds read low 0.0537 | S. cerevisiae deletion strains, locus YKL160W, strain elf1, active compounds read low 0.0583 | S. cerevisiae deletion strains, locus YKL190W, strain CNB1, active compounds read low 0.0478 | S. cerevisiae deletion strains, locus YKR001C, strain vps1, active compounds read low 0.0609 | S. cerevisiae deletion strains, locus YKR026C, strain gcn3, active compounds read low 0.0627 | S. cerevisiae deletion strains, locus YKR091W, strain srl3, active compounds read low 0.0569 | S. cerevisiae deletion strains, locus YLL001W, strain dnm1, active compounds read low 0.0599 | S. cerevisiae deletion strains, locus YLL026W, active compounds read low 0.0546 | S. cerevisiae deletion strains, locus YLL041C, strain sdh2, active compounds read low 0.0568 | S. cerevisiae deletion strains, locus YLR027C, strain aat2, active compounds read low 0.0555 | S. cerevisiae deletion strains, locus YLR039C, strain RIC1, active compounds read low 0.0825 | S. cerevisiae deletion strains, locus YLR058C, strain SHM2, active compounds read low 0.0453 | S. cerevisiae deletion strains, locus YLR102C, strain apc9, active compounds read low 0.0605 | S. cerevisiae deletion strains, locus YLR113W, strain HOG1, active compounds read low 0.113 | S. cerevisiae deletion strains, locus YLR221C, strain rsa3, active compounds read low 0.0541 | S. cerevisiae deletion strains, locus YLR258W, strain gsy2, active compounds read low 0.0561 | S. cerevisiae deletion strains, locus YLR262C, strain YPT6 (second series), active compounds read low 0.0788 | S. cerevisiae deletion strains, locus YLR262C, strain YPT6, active compounds read low 0.0977 | S. cerevisiae deletion strains, locus YLR268W, strain sec22, active compounds read low 0.0658 | S. cerevisiae deletion strains, locus YLR320W, strain mms22, active compounds read low 0.0733 | S. cerevisiae deletion strains, locus YLR330W, strain CHS5, active compounds read low 0.0514 | S. cerevisiae deletion strains, locus YLR342W, strain FKS1 (second series), active compounds read low 0.0636 | S. cerevisiae deletion strains, locus YLR342W, strain FKS1, active compounds read low 0.0598 | S. cerevisiae deletion strains, locus YLR357W, strain rsc2, active compounds read low 0.103 | S. cerevisiae deletion strains, locus YLR370C, strain arc18, active compounds read low 0.061 | S. cerevisiae deletion strains, locus YLR371W, strain rom2, active compounds read low 0.0606 | S. cerevisiae deletion strains, locus YLR384C, strain iki3, active compounds read low 0.0599 | S. cerevisiae deletion strains, locus YLR418C, strain cdc73, active compounds read low 0.0891 | S. cerevisiae deletion strains, locus YML016C, strain PPZ1, active compounds read low 0.0596 | S. cerevisiae deletion strains, locus YML032C, strain rad52, active compounds read low 0.0653 | S. cerevisiae deletion strains, locus YML120C, strain ndi1, active compounds read low 0.0558 | S. cerevisiae deletion strains, locus YML124C, strain tub3, active compounds read low 0.0593 | S. cerevisiae deletion strains, locus YMR058W, strain fet3, active compounds read low 0.0569 | S. cerevisiae deletion strains, locus YMR078C, strain ctf18, active compounds read low 0.0689 | S. cerevisiae deletion strains, locus YMR125W, strain sto1, active compounds read low 0.0643 | S. cerevisiae deletion strains, locus YMR129W, active compounds read low 0.0561 | S. cerevisiae deletion strains, locus YMR205C, strain PFK2, active compounds read low 0.0755 | S. cerevisiae deletion strains, locus YMR223W, strain ubp8, active compounds read low 0.0626 | S. cerevisiae deletion strains, locus YMR231W, strain pep5, active compounds read low 0.0651 | S. cerevisiae deletion strains, locus YMR263W, strain SAP30, active compounds read low 0.0582 | S. cerevisiae deletion strains, locus YMR307W, strain GAS1, active compounds read low 0.119 | S. cerevisiae deletion strains, locus YNL067W, strain RPL9B, active compounds read low 0.0498 | S. cerevisiae deletion strains, locus YNL071W, strain lat1, active compounds read low 0.0578 | S. cerevisiae deletion strains, locus YNL128W, strain TEP1, active compounds read low 0.0627 | S. cerevisiae deletion strains, locus YNL153C, strain GIM3, active compounds read low 0.0486 | S. cerevisiae deletion strains, locus YNL183C, strain NPR1, active compounds read low -0.00175 | S. cerevisiae deletion strains, locus YNL209W, strain ssb2, active compounds read low 0.0612 | S. cerevisiae deletion strains, locus YNL233W, strain BNI4, active compounds read low 0.053 | S. cerevisiae deletion strains, locus YNL248C, strain rpa49, active compounds read low 0.0567 | S. cerevisiae deletion strains, locus YNL250W, strain rad50, active compounds read low 0.0666 | S. cerevisiae deletion strains, locus YNL271C, strain bni1, active compounds read low 0.0608 | S. cerevisiae deletion strains, locus YNL298W, strain CLA4, active compounds read low 0.0592 | S. cerevisiae deletion strains, locus YNL307C, strain MCK1, active compounds read low 0.0664 | S. cerevisiae deletion strains, locus YNL322C, strain KRE1 (second series), active compounds read low 0.0599 | S. cerevisiae deletion strains, locus YNL322C, strain KRE1, active compounds read low 0.0495 | S. cerevisiae deletion strains, locus YNR049C, strain mso1, active compounds read low 0.0575 | S. cerevisiae deletion strains, locus YNR052C, strain pop2, active compounds read low 0.0593 | S. cerevisiae deletion strains, locus YOL006C, strain TOP1, active compounds read low 0.0794 | S. cerevisiae deletion strains, locus YOL012C, strain htz1 0.179 | S. cerevisiae deletion strains, locus YOL147C, strain pex11, active compounds read low 0.0577 | S. cerevisiae deletion strains, locus YOR001W, strain rrp6, active compounds read low 0.0595 | S. cerevisiae deletion strains, locus YOR061W, strain CKA2, active compounds read low 0.0395 | S. cerevisiae deletion strains, locus YOR069W, strain VPS5, active compounds read low 0.0494 | S. cerevisiae deletion strains, locus YOR070C, strain gyp1, active compounds read low 0.0582 | S. cerevisiae deletion strains, locus YOR080W, strain dia2, active compounds read low 0.0639 | S. cerevisiae deletion strains, locus YOR083W, strain WHI5, active compounds read low 0.0574 | S. cerevisiae deletion strains, locus YOR106W, strain vam3, active compounds read low 0.0616 | S. cerevisiae deletion strains, locus YOR136W, strain idh2, active compounds read low 0.0711 | S. cerevisiae deletion strains, locus YOR144C, strain elg1, active compounds read low 0.0571 | S. cerevisiae deletion strains, locus YOR184W, strain ser1, active compounds read low 0.0671 | S. cerevisiae deletion strains, locus YOR231W, strain MKK1, active compounds read low 0.0937 | S. cerevisiae deletion strains, locus YOR265W, strain rbl2, active compounds read low 0.0534 | S. cerevisiae deletion strains, locus YOR270C, strain vph1, active compounds read low 0.0651 | S. cerevisiae deletion strains, locus YOR290C, strain snf2, active compounds read low 0.0594 | S. cerevisiae deletion strains, locus YOR316C, strain cot1, active compounds read low 0.0575 | S. cerevisiae deletion strains, locus YPL051W, strain arl3, active compounds read low 0.0558 | S. cerevisiae deletion strains, locus YPL055C, strain LGE1, active compounds read low 0.0731 | S. cerevisiae deletion strains, locus YPL078C, strain atp4, active compounds read low 0.0629 | S. cerevisiae deletion strains, locus YPL106C, strain sse1, active compounds read low 0.0805 | S. cerevisiae deletion strains, locus YPL240C, strain hsp82, active compounds read low 0.0545 | S. cerevisiae deletion strains, locus YPL241C, strain CIN2, active compounds read low 0.0519 | S. cerevisiae deletion strains, locus YPL256C, strain CLN2, active compounds read low 0.107 | S. cerevisiae deletion strains, locus YPR119W, strain clb2, active compounds read low 0.0613 | S. cerevisiae deletion strains, locus YPR141C, strain kar3, active compounds read low 0.0706 | S. cerevisiae deletion strains, locus YPR163C, strain tif3, active compounds read low 0.0686 | S. cerevisiae deletion strains, locus YPR167C, strain met16, active compounds read low 0.0617 | S. cerevisiae deletion strains, strain wtn01, active compounds read low 0.0595 | S. cerevisiae strains, strain wild type, active compounds read low 0.0507
